Calls of active or inactive are those of the source.

Test [1] is described as follows: E. coli DRC41 culture turbidity changes, primary screen, E. coli filamentation inducer project, strain DRC41, OD650, 48 h (AID 1152).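 Also: E. coli MC1000 strain DRC41 lacking acrAB efflux pump and sulA.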 As to conditions: E. coli DRC41 (acrAB sulA), higher = more signal, called active from +8 up or from −8 down.
Test [2] in a line: small-molecule binders of probe aLefty1, primary screen, biochemical, small-molecule microarray, 635/667 nm fluorescence (AID 1153).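 Also: score merges spot fluorescence with signal-to-noise ratio from the scanned slide images.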 Particulars: higher = more signal.
Test [3] in a line: PSAC antagonists in infected red cells, primary screen, cell-based, P. falciparum Indochina, OD700, 1 h (AID 1154). Particulars: P. falciparum Indochina infected RBC osmotic lysis, higher = more signal, called active from +8 up or from −8 down.
A short description of test [4]: PSAC antagonists in infected red cells, primary screen, cell-based, P. falciparum Indochina, OD700, 2 h (AID 1155).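 Also: lysis reports solute entry through the parasite surface anion channel PSAC; channel blockers reduce lysis of infected cells.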 As to conditions: P. falciparum Indochina infected erythrocytes, osmotic lysis OD700; higher = more signal, called active from +8 up or from −8 down.
Test [5] can be described thus: osmotic lysis modulators in infected erythrocytes, primary screen, PSAC antagonist project, cell-based, P. falciparum Indochina, OD700, 3 h (AID 1156). As to conditions: higher = more signal, called active from +8 up or from −8 down.
Test [6] is described as follows: PSAC antagonists in infected red cells, primary screen, cell-based, P. falciparum Indochina, OD700, 18 h (AID 1157). Particulars: P. falciparum Indochina infected erythrocytes, osmotic lysis OD700, 18 h; higher = more signal, called active from +8 up or from −8 down.
Test [7] can be described thus: modulators of S6 phosphorylation in cells, primary screen, cell-based, A549, cytoblot, luminescence, serum-stimulated (AID 1158).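 Also: serum-stimulated A549 lung adenocarcinoma cells; signal is phosphorylated S6 detected by cytoblot immunostaining with HRP secondary.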 As to conditions: A549 phospho-S6 cytoblot, 5 h, higher = more signal.
Test [8] deals with NADPH oxidase 2 (Homo sapiens) (UniProt P04839). Nature of the test: NOX2-dependent H2O2 signal modulators, primary screen, NOX inhibitor project, cell-based, HEK293-NOX2, PMA-stimulated, Amplex Red fluorescence (AID 1159). Also: test concentration not given here. Particulars: 45 min, higher = more signal, called active from +8 up or from −8 down.
Sequence of NADPH oxidase 2 (Homo sapiens) (P04839 whole entry, looked up): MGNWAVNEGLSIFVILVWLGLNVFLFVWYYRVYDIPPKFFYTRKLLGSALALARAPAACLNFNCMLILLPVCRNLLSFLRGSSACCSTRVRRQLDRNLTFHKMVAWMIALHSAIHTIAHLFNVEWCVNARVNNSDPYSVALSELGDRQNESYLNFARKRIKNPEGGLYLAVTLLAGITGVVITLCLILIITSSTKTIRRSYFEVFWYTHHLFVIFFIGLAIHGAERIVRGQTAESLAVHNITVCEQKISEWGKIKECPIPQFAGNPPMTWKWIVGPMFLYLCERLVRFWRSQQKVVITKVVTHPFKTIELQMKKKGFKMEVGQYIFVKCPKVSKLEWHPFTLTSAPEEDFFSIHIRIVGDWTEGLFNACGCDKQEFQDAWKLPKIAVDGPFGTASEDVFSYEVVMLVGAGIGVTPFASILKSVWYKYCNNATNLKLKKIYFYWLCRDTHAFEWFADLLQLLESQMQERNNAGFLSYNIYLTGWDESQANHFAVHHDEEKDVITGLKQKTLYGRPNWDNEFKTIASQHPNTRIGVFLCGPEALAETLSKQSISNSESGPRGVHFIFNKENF
Test [9] deals with NADPH oxidase 4 (Homo sapiens) (UniProt Q9NPH5). Nature of the test: NOX4-dependent H2O2 signal modulators, primary screen, NOX inhibitor project, cell-based, HEK293-NOX4, tetracycline-induced, Amplex Red fluorescence (AID 1160). Particulars: 45 min, higher = more signal, called active from +8 up or from −8 down.
Sequence of NADPH oxidase 4 (Homo sapiens) (Q9NPH5 whole entry, looked up): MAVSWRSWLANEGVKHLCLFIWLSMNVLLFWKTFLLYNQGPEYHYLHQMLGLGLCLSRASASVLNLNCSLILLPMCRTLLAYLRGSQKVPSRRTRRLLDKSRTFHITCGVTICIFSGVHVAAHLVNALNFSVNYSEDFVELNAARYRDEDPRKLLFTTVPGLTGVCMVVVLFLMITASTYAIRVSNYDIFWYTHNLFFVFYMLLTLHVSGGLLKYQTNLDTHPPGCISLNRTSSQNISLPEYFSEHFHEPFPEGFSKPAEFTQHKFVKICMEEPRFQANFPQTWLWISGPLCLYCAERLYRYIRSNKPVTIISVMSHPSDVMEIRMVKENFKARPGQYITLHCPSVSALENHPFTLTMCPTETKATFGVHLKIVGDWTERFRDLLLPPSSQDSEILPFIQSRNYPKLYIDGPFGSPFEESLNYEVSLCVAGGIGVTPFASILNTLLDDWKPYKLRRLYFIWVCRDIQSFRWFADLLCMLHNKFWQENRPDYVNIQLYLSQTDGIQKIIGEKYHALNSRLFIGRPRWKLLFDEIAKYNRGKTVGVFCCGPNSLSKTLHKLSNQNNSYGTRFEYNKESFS
For test [10], the target named is NADPH oxidase 5 (Homo sapiens) (UniProt Q96PH1). Kind of test: NOX5-dependent H2O2 signal modulators, primary screen, NOX inhibitor project, cell-based, HEK293-NOX5, Amplex Red fluorescence (AID 1161). Particulars: HEK293-NOX5, ionomycin, 45 min, higher = more signal.
Sequence of NADPH oxidase 5 (Homo sapiens) (Q96PH1 whole entry, looked up): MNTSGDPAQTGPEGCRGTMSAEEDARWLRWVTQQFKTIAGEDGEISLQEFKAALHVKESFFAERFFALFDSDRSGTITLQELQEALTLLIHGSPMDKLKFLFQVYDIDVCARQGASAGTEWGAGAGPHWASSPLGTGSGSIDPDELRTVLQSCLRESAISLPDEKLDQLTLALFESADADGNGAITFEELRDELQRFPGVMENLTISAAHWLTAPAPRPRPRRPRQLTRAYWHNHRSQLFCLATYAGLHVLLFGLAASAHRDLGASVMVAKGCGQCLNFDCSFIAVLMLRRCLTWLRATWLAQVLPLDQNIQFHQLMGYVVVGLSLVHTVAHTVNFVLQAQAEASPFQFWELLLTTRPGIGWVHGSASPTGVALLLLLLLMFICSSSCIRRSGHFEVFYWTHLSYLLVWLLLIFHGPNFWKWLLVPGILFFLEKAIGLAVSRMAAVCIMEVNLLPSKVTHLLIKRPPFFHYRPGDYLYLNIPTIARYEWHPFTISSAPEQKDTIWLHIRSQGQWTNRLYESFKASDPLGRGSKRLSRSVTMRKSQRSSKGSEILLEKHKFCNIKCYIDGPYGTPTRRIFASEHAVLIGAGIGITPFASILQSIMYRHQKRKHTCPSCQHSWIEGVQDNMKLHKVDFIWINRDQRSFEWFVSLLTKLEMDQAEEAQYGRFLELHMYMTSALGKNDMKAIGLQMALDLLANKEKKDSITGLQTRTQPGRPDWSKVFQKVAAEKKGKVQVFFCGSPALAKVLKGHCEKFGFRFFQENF
Test [11] is described as follows: A549 cell viability effects, profiling panel, calcein-AM fluorescence, 48 h, basal (AID 1162). Also: test concentration not given here. Particulars: higher = more signal.
Test [12] in a line: adipocyte viability effects, profiling panel, cell-based, 3T3-L1 adipocytes, calcein-AM fluorescence, 48 h, basal (AID 1163). Also: test concentration not given here. As to conditions: 3T3-L1 adipocytes viability, higher = more signal.
Test [13] is described as follows: HepG2 cell viability effects, profiling panel, calcein-AM fluorescence, 48 h, basal (AID 1164). Also: test concentration not given here. As to conditions: higher = more signal.
Test [14] is described as follows: MM1S cell viability effects, profiling panel, calcein-AM fluorescence, 48 h, basal (AID 1165).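 Also: viability of MM1S multiple myeloma cells under basal unstimulated conditions; test concentration not given here.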 Particulars: higher = more signal.
Test [15] in a line: basal RPMI8226 viability, no added stimulus, profiling panel, cell-based, calcein-AM fluorescence, 48 h, PK04 Diversity Set (AID 1166).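 Also: cells grown under basal conditions without added stimulus; test concentration not given here.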 Particulars: RPMI8226 myeloma viability, higher = more signal.
A short description of test [16]: basal HepG2 mitochondrial membrane potential changes, profiling panel, cell-based, JC-1 fluorescence, 24 h, 100 nL compound (AID 1167). Also: test concentration not given here. Particulars: higher = more signal.
The nature of test [17]: basal 3T3-L1 adipocyte mitochondrial potential changes, profiling panel, cell-based, JC-1 fluorescence, 3T3-L1 adipocytes, 24 h, 100 nL compound (AID 1168). Also: test concentration not given here. Particulars: JC-1 mitochondrial fluorescence, higher = more signal, called active from +8 up or from −8 down.
Test [18] in a line: basal RPMI8226 mitochondrial membrane potential changes, profiling panel, cell-based, JC-1 fluorescence, 24 h, 100 nL compound (AID 1169). Also: test concentration not given here. As to conditions: RPMI8226 myeloma, JC-1 mitochondrial potential fluorescence, higher = more signal.
The nature of test [19]: basal MM1S mitochondrial membrane potential changes, profiling panel, cell-based, JC-1 fluorescence, 24 h, 100 nL compound (AID 1170). Also: test concentration not given here. As to conditions: higher = more signal.
Test [20] is described as follows: A549 lung cancer cell viability effects, profiling panel, resazurin fluorescence, 24 h, PK04 Diversity Set (AID 1171). Also: test concentration not given here. As to conditions: higher = more signal, called active from +8 up or from −8 down.

As for `NC(=O)NCC#Cc1ccc2c(c1)[C@]1(C(=O)N2)[C@H](c2ccccc2OCCO)N2[C@H](c3ccccc3)[C@H](c3ccccc3)OC(=O)[C@H]2[C@@H]1C(=O)N1CCCCCCC1`, the z-score in test [1] was 1.01 (inactive); in [3], 1.71 (inactive); in test [4], 0.786 (inactive); in test [5] it was 1.19 (inactive); in test [6], 0.443 (inactive); in test [7] it was -0.281. The z-score in [8] is 1.87 (inactive); in [9], 0.893 (inactive); in [10], 0.768; in [11], -0.169; in [12], 0.73; in test [13] it was 0.231. The z-score in [14] is -0.0358; in test [15] it was 0.236; in test [16], -0.978; in [17], 0.303 (inactive); in [18], -0.498; in test [19] it was 0.143. Besides, the z-score in test [20] is 0.414 (inactive). Further, in test [2], the composite z-score came out at 2.71.

Consider `O=C1OCCC=C[C@H]2OC34C=CCN(CCN5CCOCC5)C(=O)[C@H]3N(CCO)C(=O)[C@@H]4C12` (stereo not given in full), for which the z-score in [1] is -0.392 (inactive); in [3] it was 0.329 (inactive); in [4] it was 0.392 (inactive); in test [5] it was 0.918 (inactive); in test [6] it was 0.551 (inactive); in test [7], 0.65. Moreover, the z-score in [8] is 0.808 (inactive); in test [9] it was 0.49 (inactive); in test [10], 0.0715; in test [11], -0.53; in test [12], -0.246; in test [13] it was -0.209. In addition, the z-score is 0.471 in [14]; -0.253 in test [15]; -0.659 in [16]; -0.293 (inactive) in [17]; -0.578 in test [18]; -0.47 in [19]. Further, the z-score in test [20] was -0.948 (inactive). This molecule came in with a composite z-score in test [2] of -0.231.

Turning to `O=C1C2C=CC(C(O)c3cccc4ccccc34)N(n3cnnc3)C2C(=O)N1Cc1ccccc1` (stereo not given), the z-score in test [1] is -1.53 (inactive); in test [3] it was -0.0851 (inactive); in test [4], 0.327 (inactive); in test [5] it was 0.282 (inactive); in [6], 0.339 (inactive); in test [7], -0.711. The z-score in [8] was -0.154 (inactive); in [9], 0.0285 (inactive); in [10] it was -0.879; in test [11] it was -0.986; in [12], -0.06; in test [13], -1.6. Also, the z-score in [14] is -0.467; in test [15] it was -1.81; in test [16], -1.23; in [17] it was -1.18 (inactive); in test [18] it was -0.0245; in test [19], -0.0153. For the same molecule, in test [20], the z-score is -0.522 (inactive). In addition, the composite z-score in test [2] came to 1.69.

With `COCCOC(=O)N1C(=O)[C@@]2(c3cc(C#CCCO)ccc31)[C@H](c1ccc(O)cc1)N1[C@H](c3ccccc3)[C@H](c3ccccc3)OC(=O)[C@H]1[C@@H]2C(=O)N1CCCCCCC1`, the z-score in test [1] was -0.275 (inactive); in test [3], 0.139 (inactive); in test [4] it was -0.178 (inactive); in [5], -0.599 (inactive); in test [6], 0.0501 (inactive); in [7], -0.451. For the same molecule, the z-score was 1.17 (inactive) in [8]; 0.131 (inactive) in test [9]; 1.38 in test [10]; -0.0601 in test [11]; 0.943 in test [12]; 1.18 in test [13]. The z-score in test [14] was 0.632; in test [15], -1.22; in test [16], -0.701; in [17], -0.838 (inactive); in test [18], 0.242; in test [19], 0.271. Moreover, in [20], the z-score was -0.44 (inactive). Moreover, the composite z-score in [2] worked out at 1.6.

Consider `CO[C@H]1O[C@H](CO)[C@@H](OC(=O)Nc2cccc(F)c2)[C@H](OC(=O)Nc2ccccc2-c2ccccc2)[C@@H]1OC(=O)Nc1ccccc1-c1ccccc1`, for which the z-score in test [1] was 0.538 (inactive); in [3] it was 3.1 (inactive); in [4] it was 2.23 (inactive); in [5] it was 0.346 (inactive); in test [6] it was 1.68 (inactive); in test [7], 0.0437. Further, the z-score in test [8] is -2.45 (inactive); in test [9], -0.551 (inactive); in test [10], -0.608; in test [11], -2.35; in [12] it was 0.63; in test [13] it was -1.85. Also, the z-score in test [14] was -2.28; in [15] it was -2.37; in [16], -0.27; in [17] it was 0.827 (inactive); in test [18], -0.877; in test [19] it was -1.38. Further, the z-score in test [20] was -2.79 (inactive). In [2], this molecule yielded a composite z-score of 0.257.

In the case of `COC(=O)[C@@]1(Cc2ccc(OC)cc2)[C@H]2c3cc(C(=O)N(C)C)n(CCSCCO)c3C[C@H]2CN1C(=O)c1ccccc1`, the z-score in [1] was -0.641 (inactive); in [3], 2.02 (inactive); in test [4], 0.0187 (inactive); in [5] it was 0.453 (inactive); in test [6], 0.641 (inactive); in test [7] it was -0.368. Further, the z-score in test [8] is 0.393 (inactive); in test [9], 0.978 (inactive); in [10] it was -0.24; in test [11], -0.46; in test [12] it was -0.774; in [13], 0.595. The z-score in [14] is -2.12; in test [15] it was -0.254; in test [16] it was 1.47; in [17], -0.358 (inactive); in [18], 0.179; in test [19], -1.07. Moreover, the z-score in [20] was -0.494 (inactive). This molecule had a composite z-score in [2] of 0.0391.

As to `C=C(CCCC)C(=O)CC[C@H](OC(=O)c1ccccc1-c1ccccc1C(=O)O)c1ccc(CO)o1`, the z-score in test [1] is -0.002 (inactive); in test [3], 1.69 (inactive); in test [4], 0.241 (inactive); in [5] it was 1.2 (inactive); in [6] it was 0.16 (inactive); in test [7] it was -0.16. Further, the z-score in test [8] is 0.333 (inactive); in test [9], -0.269 (inactive); in test [10] it was -1.15; in test [11], 0.0743; in test [12], 0.418; in [13] it was -0.862. The z-score in test [14] was -0.0307; in test [15] it was 0.334; in test [16] it was -0.373; in test [17], -0.727 (inactive); in test [18], -0.658; in test [19] it was 0.063. Moreover, the z-score in test [20] was 1.09 (inactive). This molecule also had a composite z-score in test [2] of -0.0984.

For `[N-]=[N+]=NCc1ccccc1[C@@H]1OC(c2ccc(OCCCO)cc2)=N[C@]1(Cc1ccccc1N=[N+]=[N-])C(N)=O`, the z-score in test [1] is -0.386 (inactive); in test [3] it was 20.5 (active); in test [4] it was 2.68 (inactive); in [5], 1.5 (inactive); in [6], 0.54 (inactive); in [7], -0.0826. Besides, the z-score in [8] was -1.07 (inactive); in test [9], -0.527 (inactive); in [10], 0.12; in test [11], -0.533; in test [12], 0.306; in [13], 0.0804. Also, the z-score in test [14] is -1.01; in test [15], -2.22; in [16] it was -1.5; in [17], -1.92 (inactive); in test [18], -0.918; in test [19], -0.0745. Further, the z-score in test [20] is -0.139 (inactive). In test [2], this molecule returned a composite z-score of 0.636.
